Test results reported in PubChem BioAssay (NCATS).
Records with an inconclusive call do not appear. Values without a mark were called inactive. Calls come from the whole dose curve; as a rule, active = well fitted inhibition curve with a large enough effect; inconclusive = small, poorly fitted or top-dose-only effect; inactive = flat fitted curve, though single readings scatter.

tested on: HEK293; test: Cytotoxic Profiling of Annotated Libraries Using Quantitative High-Throughput Screening (AID 1296008); conditions: Five cell lines viability, CellTiter-Glo ATP luminescence, 48-72 h; max response: active compounds read low; note: nearly all actives have a fitted effect of over 60% in size
In short: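 Cells exposed to compounds for 48 or 72 hr at 37 degrees Celsius. Viability read as ATP-coupled luminescence with CellTiter-Glo after 10 min at room temperature.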
% is set by controls: 0 for no effect and ±100 for the full control effect.

Structure (SMILES) | max response [%]
C=C1CC[C@H]2[C@@](C)(CCC(O)[C@@]2(C)CO)[C@@H]1CCC1=CCOC1=O (stereo not given in full) | 3.62
CC1CCC2(C=O)C(CO)=CCCC2C1(C)CC(=O)O (stereo not given) | -8.27
C=CC1(C)C=C2CCC3C(C)(C)C(O[C@@H]4O[C@@H](CO)[C@H](O)[C@H]4O)CCC3(C)C2CC1O[C@@H]1O[C@H](C)[C@H](O)[C@H](O)[C@H]1O (stereo not given in full) | -0.0102
C/C(=C\CC[C@@H](C)[C@H]1CC(O)[C@@]2(C)C3CC[C@H]4C(C)(C)[C@@H](OC5OCC(O)C(O)C5OC5OC(CO)C(O)C(O)C5O)CC[C@@]45C[C@@]35CC(O)[C@]12C)C(=O)O (stereo not given in full) | 0.167
CC(C)(C)NCCCNC(=O)c1cccc(Br)c1 | 0.813
CC(=O)OC1C[C@]2(C)C(O)CC(C)=C[C@H](OC(=O)c3ccc(O)cc3)C2[C@]1(O)C(C)C (stereo not given in full) | -3.03
C=C1CC[C@@H]2[C@](C)(CO[C@@H]3O[C@H](CO)[C@@H](O)[C@H](O)[C@H]3O)[C@H](O)CC[C@@]2(C)[C@@H]1C/C=C1/C(=O)OC[C@H]1O | -4.02
COC(=O)/C=C/C12COC(C)(C)C1C(O)C(OC(C)=O)C1(C)C2CCC2(C)C(c3ccoc3)OC(=O)C3OC321 (stereo not given) | -22.6
CC1CC(=O)C2=C(CCC3(O)C(O)c4c(O)cccc4C(=O)C23O)C1 (stereo not given) | -13.5
COC(=O)c1ccccc1O[C@@H]1O[C@H](CO)[C@@H](O)[C@H](O)[C@H]1O[C@@H]1O[C@@H](C)[C@H](O)[C@@H](O)[C@H]1O | 3.36
CCc1ccc(Cc2ccc3c(c2)[C@]2(OC3)O[C@H](CO)[C@@H](O)[C@H](O)[C@H]2O)cc1 | -3.78
OC[C@H]1O[C@@H](Oc2ccccc2)[C@H](O)[C@@H](O)[C@@H]1O | 0.0932
COc1cc2c(cc1OC)CC(=O)N(CCCNC[C@H]1Cc3cc(OC)c(OC)cc31)CC2 | -6.01
COc1cc(O)c([C@@H](CC(=O)N2CC(C)CC(C)C2)c2ccc3c(c2)OCO3)c(OC)c1 (stereo not given in full) | -5.89
C=CC/C=C\C/C=C\CCCCCCCc1cccc(O)c1C(=O)O | -5.53
Cc1ccc(-c2ccc3c(ccc4sc5c(c43)NC[C@@H](C)NC5=O)n2)cn1 | -21.3
C[C@@H]1C(=O)OC[C@H]2C(C(=O)O)=C[C@@H]3CC(C)(C)C[C@]312 | 4.25
C[C@H]1CC(=O)Nc2cccc(-c3cnn(C(C)(C)C)c3)c2N1 | 2.23
COC(=O)C(C)C1CCC2(C)C(=O)C=CC(C)(O)C2C1O (stereo not given) | -6.36
CC(=O)O[C@@H]1[C@@H](OC(=O)/C=C/c2ccccc2)[C@@H](OC(C)=O)[C@H](O[C@H]2[C@@H]3C=CO[C@@H](O[C@@H]4O[C@H](CO)[C@@H](O)[C@H](O)[C@H]4O)[C@@H]3[C@@]3(CO)O[C@@H]23)O[C@H]1C | -5.93
COc1cccc(C(=O)N2CCN(C(=O)COc3cccc(C)c3)CC2)c1OC | -16.5
C=C[C@H]1C(O[C@@H]2O[C@H](CO)[C@@H](O)[C@H](O)[C@H]2O)OC=C2C(=O)N3CCc4c([nH]c5ccccc45)[C@H]3C[C@H]21 (stereo not given in full) | -11.2
C/C=C(/COC(=O)/C(C)=C/C)C(=O)OC(CC)c1ccc(OC)c(OC)c1 (stereo not given) | 4.08
C=C1[C@H](OC(C)=O)[C@H]2[C@@H](OC(C)=O)[C@](C)(OC(C)=O)C[C@]2(OC(C)=O)C(=O)[C@H](C)/C=C/C(C)(C)C(=O)[C@H](OC(=O)C(C)C)[C@H]1OC(C)=O | 1.22
C=CC(C)(C)C12C=C(OC)C(=O)N3C(C(C)C)C(=O)NC31N(OC)c1ccccc12 (stereo not given) | -5.71
C/C1=C\CC[C@]2(C)O[C@@H]2[C@H](O)[C@H](C(C)C)[C@H](OC(=O)/C=C/c2ccccc2)C1 | -26.5
c1ccc(N2CCN(CCc3nn[nH]n3)CC2)cc1 | -5.85
C=C1CC2C(C)(CCC(=O)O)C(C(C)(C)O)CCC2(C)C2C(=O)OC(C)(C(=O)OC)C(=O)C12C (stereo not given) | 3.75
CC(C)=CCCC1(C)C=Cc2c(c(C)cc3c2[nH]c2ccccc23)O1 (stereo not given) | -24.1
CC1(C)CC[C@]2(C(=O)O[C@@H]3O[C@H](CO[C@@H]4O[C@H](CO)[C@@H](O)[C@H](O)[C@H]4O[C@@H]4O[C@H](CO)[C@H](O)[C@H](O)[C@H]4O)[C@@H](O)[C@H](O[C@@H]4O[C@H](CO)[C@@H](O)[C@H](O)[C@H]4O)[C@H]3O)CC[C@]3(C)C(=CCC4[C@@]5(C)CC[C@H](O[C@@H]6OC[C@@H](O)[C@H](O)[C@H]6O)[C@@](C)(C(=O)O)C5CC[C@]43C)[C@@H]2C1 (stereo not given in full) | 2.33
